Test results as given in PMC12529666, “Dysregulation of AGO2-miRNA dynamics underlies the AGO2-associated Lessel–Kreienkamp syndrome”.

B1: ATGCTTCG (ssRNA)
RNA 1: GAGUUCUACAGUCCGACGAUCCCAACAUGCUUCGCACCUGGAAUUCUCGGGUGCCAA
RNA 2: UGGAGUGUGACAAUGGUGUUUG
DNA 1: GATCGTCGGACTGTAGAACTC
DNA 2: TTGGCACCCGAGAATTCCA
modifications: constant regions annealed to DNA blockers; guide miR-122 5' phosphate
B2: ACGTCTTG (ssRNA)
RNA 1: GAGUUCUACAGUCCGACGAUCCCAACACGUCUUGCACCUGGAAUUCUCGGGUGCCAA
RNA 2: UGGAGUGUGACAAUGGUGUUUG
DNA 1: GATCGTCGGACTGTAGAACTC
DNA 2: TTGGCACCCGAGAATTCCA
modifications: constant regions annealed to DNA blockers; guide miR-122 5' phosphate
B3: ATGTCCCG (ssRNA)
RNA 1: GAGUUCUACAGUCCGACGAUCCCAACAUGUCCCGCACCUGGAAUUCUCGGGUGCCAA
RNA 2: UGGAGUGUGACAAUGGUGUUUG
DNA 1: GATCGTCGGACTGTAGAACTC
DNA 2: TTGGCACCCGAGAATTCCA
modifications: constant regions annealed to DNA blockers; guide miR-122 5' phosphate
B4: ACATTTCG (ssRNA)
RNA 1: GAGUUCUACAGUCCGACGAUCCCAACACAUUUCGCACCUGGAAUUCUCGGGUGCCAA
RNA 2: UGGAGUGUGACAAUGGUGUUUG
DNA 1: GATCGTCGGACTGTAGAACTC
DNA 2: TTGGCACCCGAGAATTCCA
modifications: constant regions annealed to DNA blockers; guide miR-122 5' phosphate
B5: GTACCCCG (ssRNA)
RNA 1: GAGUUCUACAGUCCGACGAUCCCAACGUACCCCGCACCUGGAAUUCUCGGGUGCCAA
RNA 2: UGGAGUGUGACAAUGGUGUUUG
DNA 1: GATCGTCGGACTGTAGAACTC
DNA 2: TTGGCACCCGAGAATTCCA
modifications: constant regions annealed to DNA blockers; guide miR-122 5' phosphate
B6: ATACCTCG (ssRNA)
RNA 1: GAGUUCUACAGUCCGACGAUCCCAACAUACCUCGCACCUGGAAUUCUCGGGUGCCAA
RNA 2: UGGAGUGUGACAAUGGUGUUUG
DNA 1: GATCGTCGGACTGTAGAACTC
DNA 2: TTGGCACCCGAGAATTCCA
modifications: constant regions annealed to DNA blockers; guide miR-122 5' phosphate
B7: ATGTCTCG (ssRNA)
RNA 1: GAGUUCUACAGUCCGACGAUCCCAACAUGUCUCGCACCUGGAAUUCUCGGGUGCCAA
RNA 2: UGGAGUGUGACAAUGGUGUUUG
DNA 1: GATCGTCGGACTGTAGAACTC
DNA 2: TTGGCACCCGAGAATTCCA
modifications: constant regions annealed to DNA blockers; guide miR-122 5' phosphate
B8: ACATCTTG (ssRNA)
RNA 1: GAGUUCUACAGUCCGACGAUCCCAACACAUCUUGCACCUGGAAUUCUCGGGUGCCAA
RNA 2: UGGAGUGUGACAAUGGUGUUUG
DNA 1: GATCGTCGGACTGTAGAACTC
DNA 2: TTGGCACCCGAGAATTCCA
modifications: constant regions annealed to DNA blockers; guide miR-122 5' phosphate
B9: GTACTTCG (ssRNA)
RNA 1: GAGUUCUACAGUCCGACGAUCCCAACGUACUUCGCACCUGGAAUUCUCGGGUGCCAA
RNA 2: UGGAGUGUGACAAUGGUGUUUG
DNA 1: GATCGTCGGACTGTAGAACTC
DNA 2: TTGGCACCCGAGAATTCCA
modifications: constant regions annealed to DNA blockers; guide miR-122 5' phosphate
B10: ACGCTTCG (ssRNA)
RNA 1: GAGUUCUACAGUCCGACGAUCCCAACACGCUUCGCACCUGGAAUUCUCGGGUGCCAA
RNA 2: UGGAGUGUGACAAUGGUGUUUG
DNA 1: GATCGTCGGACTGTAGAACTC
DNA 2: TTGGCACCCGAGAATTCCA
modifications: constant regions annealed to DNA blockers; guide miR-122 5' phosphate
B11: ACGTTCCG (ssRNA)
RNA 1: GAGUUCUACAGUCCGACGAUCCCAACACGUUCCGCACCUGGAAUUCUCGGGUGCCAA
RNA 2: UGGAGUGUGACAAUGGUGUUUG
DNA 1: GATCGTCGGACTGTAGAACTC
DNA 2: TTGGCACCCGAGAATTCCA
modifications: constant regions annealed to DNA blockers; guide miR-122 5' phosphate
B12: ATATCCTA (ssRNA)
RNA 1: GAGUUCUACAGUCCGACGAUCCCAACAUAUCCUACACCUGGAAUUCUCGGGUGCCAA
RNA 2: UGGAGUGUGACAAUGGUGUUUG
DNA 1: GATCGTCGGACTGTAGAACTC
DNA 2: TTGGCACCCGAGAATTCCA
modifications: constant regions annealed to DNA blockers; guide miR-122 5' phosphate
B13: ATACTTCG (ssRNA)
RNA 1: GAGUUCUACAGUCCGACGAUCCCAACAUACUUCGCACCUGGAAUUCUCGGGUGCCAA
RNA 2: UGGAGUGUGACAAUGGUGUUUG
DNA 1: GATCGTCGGACTGTAGAACTC
DNA 2: TTGGCACCCGAGAATTCCA
modifications: constant regions annealed to DNA blockers; guide miR-122 5' phosphate
B14: ATATCTCG (ssRNA)
RNA 1: GAGUUCUACAGUCCGACGAUCCCAACAUAUCUCGCACCUGGAAUUCUCGGGUGCCAA
RNA 2: UGGAGUGUGACAAUGGUGUUUG
DNA 1: GATCGTCGGACTGTAGAACTC
DNA 2: TTGGCACCCGAGAATTCCA
modifications: constant regions annealed to DNA blockers; guide miR-122 5' phosphate
B15: ACATTCTA (ssRNA)
RNA 1: GAGUUCUACAGUCCGACGAUCCCAACACAUUCUACACCUGGAAUUCUCGGGUGCCAA
RNA 2: UGGAGUGUGACAAUGGUGUUUG
DNA 1: GATCGTCGGACTGTAGAACTC
DNA 2: TTGGCACCCGAGAATTCCA
modifications: constant regions annealed to DNA blockers; guide miR-122 5' phosphate
B16: ACATCTTA (ssRNA)
RNA 1: GAGUUCUACAGUCCGACGAUCCCAACACAUCUUACACCUGGAAUUCUCGGGUGCCAA
RNA 2: UGGAGUGUGACAAUGGUGUUUG
DNA 1: GATCGTCGGACTGTAGAACTC
DNA 2: TTGGCACCCGAGAATTCCA
modifications: constant regions annealed to DNA blockers; guide miR-122 5' phosphate
B17: GCACCTTG (ssRNA)
RNA 1: GAGUUCUACAGUCCGACGAUCCCAACGCACCUUGCACCUGGAAUUCUCGGGUGCCAA
RNA 2: UGGAGUGUGACAAUGGUGUUUG
DNA 1: GATCGTCGGACTGTAGAACTC
DNA 2: TTGGCACCCGAGAATTCCA
modifications: constant regions annealed to DNA blockers; guide miR-122 5' phosphate
B18: GCATTTCG (ssRNA)
RNA 1: GAGUUCUACAGUCCGACGAUCCCAACGCAUUUCGCACCUGGAAUUCUCGGGUGCCAA
RNA 2: UGGAGUGUGACAAUGGUGUUUG
DNA 1: GATCGTCGGACTGTAGAACTC
DNA 2: TTGGCACCCGAGAATTCCA
modifications: constant regions annealed to DNA blockers; guide miR-122 5' phosphate
B19: ATGCTTTG (ssRNA)
RNA 1: GAGUUCUACAGUCCGACGAUCCCAACAUGCUUUGCACCUGGAAUUCUCGGGUGCCAA
RNA 2: UGGAGUGUGACAAUGGUGUUUG
DNA 1: GATCGTCGGACTGTAGAACTC
DNA 2: TTGGCACCCGAGAATTCCA
modifications: constant regions annealed to DNA blockers; guide miR-122 5' phosphate
B20: GTACTCTG (ssRNA)
RNA 1: GAGUUCUACAGUCCGACGAUCCCAACGUACUCUGCACCUGGAAUUCUCGGGUGCCAA
RNA 2: UGGAGUGUGACAAUGGUGUUUG
DNA 1: GATCGTCGGACTGTAGAACTC
DNA 2: TTGGCACCCGAGAATTCCA
modifications: constant regions annealed to DNA blockers; guide miR-122 5' phosphate
B21: GCATCTTG (ssRNA)
RNA 1: GAGUUCUACAGUCCGACGAUCCCAACGCAUCUUGCACCUGGAAUUCUCGGGUGCCAA
RNA 2: UGGAGUGUGACAAUGGUGUUUG
DNA 1: GATCGTCGGACTGTAGAACTC
DNA 2: TTGGCACCCGAGAATTCCA
modifications: constant regions annealed to DNA blockers; guide miR-122 5' phosphate
B22: ATACTCTG (ssRNA)
RNA 1: GAGUUCUACAGUCCGACGAUCCCAACAUACUCUGCACCUGGAAUUCUCGGGUGCCAA
RNA 2: UGGAGUGUGACAAUGGUGUUUG
DNA 1: GATCGTCGGACTGTAGAACTC
DNA 2: TTGGCACCCGAGAATTCCA
modifications: constant regions annealed to DNA blockers; guide miR-122 5' phosphate
B23: ACATTTTG (ssRNA)
RNA 1: GAGUUCUACAGUCCGACGAUCCCAACACAUUUUGCACCUGGAAUUCUCGGGUGCCAA
RNA 2: UGGAGUGUGACAAUGGUGUUUG
DNA 1: GATCGTCGGACTGTAGAACTC
DNA 2: TTGGCACCCGAGAATTCCA
modifications: constant regions annealed to DNA blockers; guide miR-122 5' phosphate

target: AGO2 L192P (Homo sapiens, UniProt Q9UKV8 1-859, L192P;S387D;S824A;S828D;S831D;S834A); test: RNA Bind-n-Seq (nitrocellulose filter binding and sequencing); miR-122 guide loaded in AGO2; 60 min incubation; 30 mM Tris pH 8.0, 100 mM potassium acetate, 2 mM magnesium acetate, 0.5 mM TCEP, 0.005% NP-40, 0.01 mg/ml yeast tRNA; 3 nM AGO2-miR-122, 100 nM RNA library; 60; high values mean tight binding; conditions: protein: recombinant; tags: His6 (N-terminal, pFastBac HTA)
Outline: (§1)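 Fold enrichment is each target's read fraction divided by its read fraction in the input library. Sf9 insect cells expressed His-tagged AGO2 from baculovirus; the protein was loaded with a synthetic guide RNA and purified by Ni-NTA and a biotinylated capture oligo. The bound RNA was extracted, reverse-transcribed, barcode-amplified and sequenced on Illumina.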

Chain of AGO2 L192P (Q9UKV8 whole entry L192P/S387D/S824A/S828D/S831D/S834A): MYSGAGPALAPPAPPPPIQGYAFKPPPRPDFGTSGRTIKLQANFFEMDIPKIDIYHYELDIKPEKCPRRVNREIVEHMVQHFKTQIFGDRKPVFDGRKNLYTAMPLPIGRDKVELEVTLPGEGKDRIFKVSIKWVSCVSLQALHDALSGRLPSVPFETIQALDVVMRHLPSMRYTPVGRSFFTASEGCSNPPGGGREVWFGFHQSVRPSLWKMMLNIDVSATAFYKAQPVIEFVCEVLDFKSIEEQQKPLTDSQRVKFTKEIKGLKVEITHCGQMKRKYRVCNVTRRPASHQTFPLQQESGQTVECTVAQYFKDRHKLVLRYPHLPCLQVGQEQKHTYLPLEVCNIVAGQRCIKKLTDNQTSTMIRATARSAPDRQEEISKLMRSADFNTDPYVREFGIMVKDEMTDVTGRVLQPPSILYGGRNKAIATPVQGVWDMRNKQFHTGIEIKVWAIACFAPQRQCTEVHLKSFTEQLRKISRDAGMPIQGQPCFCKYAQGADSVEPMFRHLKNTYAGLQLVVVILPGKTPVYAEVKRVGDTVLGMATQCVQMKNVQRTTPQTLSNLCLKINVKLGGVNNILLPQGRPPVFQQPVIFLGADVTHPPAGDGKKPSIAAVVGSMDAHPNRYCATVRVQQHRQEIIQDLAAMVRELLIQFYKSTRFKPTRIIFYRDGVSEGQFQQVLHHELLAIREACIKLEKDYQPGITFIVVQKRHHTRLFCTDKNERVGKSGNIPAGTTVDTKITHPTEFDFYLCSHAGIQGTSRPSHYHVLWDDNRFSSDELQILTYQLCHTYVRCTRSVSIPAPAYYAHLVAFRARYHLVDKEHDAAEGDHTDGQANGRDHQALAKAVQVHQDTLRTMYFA

| Binder | binding signal |
| --- | --- |
| B1 | 0.336 fold enrichment over input |
| B2 | 0.319 fold enrichment over input |
| B3 | 0.319 fold enrichment over input |
| B4 | 0.421 fold enrichment over input |
| B5 | 0.358 fold enrichment over input |
| B6 | 0.339 fold enrichment over input |
| B7 | 0.316 fold enrichment over input |
| B8 | 0.386 fold enrichment over input |
| B9 | 0.351 fold enrichment over input |
| B10 | 0.346 fold enrichment over input |
| B11 | 0.361 fold enrichment over input |
| B12 | 0.467 fold enrichment over input |
| B13 | 0.406 fold enrichment over input |
| B14 | 0.351 fold enrichment over input |
| B15 | 0.493 fold enrichment over input |
| B16 | 0.519 fold enrichment over input |
| B17 | 0.387 fold enrichment over input |
| B18 | 0.358 fold enrichment over input |
| B19 | 0.354 fold enrichment over input |
| B20 | 0.332 fold enrichment over input |
| B21 | 0.349 fold enrichment over input |
| B22 | 0.349 fold enrichment over input |
| B23 | 0.41 fold enrichment over input |

target: AGO2 A367P (Homo sapiens, UniProt Q9UKV8 1-859, A367P;S387D;S824A;S828D;S831D;S834A); test: as above; conditions: protein: recombinant; tags: His6 (N-terminal, pFastBac HTA)
Outline: as §1

Chain of AGO2 A367P (Q9UKV8 whole entry A367P/S387D/S824A/S828D/S831D/S834A): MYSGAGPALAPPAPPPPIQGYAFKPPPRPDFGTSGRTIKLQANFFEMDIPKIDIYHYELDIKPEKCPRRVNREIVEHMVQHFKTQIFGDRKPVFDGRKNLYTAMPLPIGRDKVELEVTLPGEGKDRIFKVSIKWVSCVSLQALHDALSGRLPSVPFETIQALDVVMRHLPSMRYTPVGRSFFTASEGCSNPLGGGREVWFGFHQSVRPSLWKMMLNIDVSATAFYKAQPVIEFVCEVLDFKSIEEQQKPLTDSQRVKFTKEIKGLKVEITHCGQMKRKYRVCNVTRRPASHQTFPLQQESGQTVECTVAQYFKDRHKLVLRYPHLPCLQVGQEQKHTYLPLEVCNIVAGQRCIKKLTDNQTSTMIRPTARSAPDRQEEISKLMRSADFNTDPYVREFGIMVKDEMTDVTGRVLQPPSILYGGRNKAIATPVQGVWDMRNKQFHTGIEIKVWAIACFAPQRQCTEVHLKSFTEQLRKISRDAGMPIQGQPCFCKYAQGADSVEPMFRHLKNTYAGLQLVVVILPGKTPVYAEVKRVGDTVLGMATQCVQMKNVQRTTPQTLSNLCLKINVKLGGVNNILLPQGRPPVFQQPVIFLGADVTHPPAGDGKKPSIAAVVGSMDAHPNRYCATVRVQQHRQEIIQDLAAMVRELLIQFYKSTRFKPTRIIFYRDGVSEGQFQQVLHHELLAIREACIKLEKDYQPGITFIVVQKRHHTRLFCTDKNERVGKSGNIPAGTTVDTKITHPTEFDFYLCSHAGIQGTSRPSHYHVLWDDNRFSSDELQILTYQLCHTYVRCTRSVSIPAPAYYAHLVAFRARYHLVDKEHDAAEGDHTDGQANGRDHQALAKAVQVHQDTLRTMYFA

| Binder | binding signal |
| --- | --- |
| B1 | 0.127 fold enrichment over input |
| B2 | 0.134 fold enrichment over input |
| B3 | 0.125 fold enrichment over input |
| B4 | 0.151 fold enrichment over input |
| B5 | 0.123 fold enrichment over input |
| B6 | 0.127 fold enrichment over input |
| B8 | 0.135 fold enrichment over input |
| B9 | 0.13 fold enrichment over input |
| B10 | 0.139 fold enrichment over input |
| B11 | 0.128 fold enrichment over input |
| B12 | 0.17 fold enrichment over input |
| B13 | 0.138 fold enrichment over input |
| B14 | 0.124 fold enrichment over input |
| B15 | 0.178 fold enrichment over input |
| B16 | 0.197 fold enrichment over input |
| B17 | 0.154 fold enrichment over input |
| B18 | 0.127 fold enrichment over input |
| B19 | 0.12 fold enrichment over input |
| B20 | 0.134 fold enrichment over input |
| B21 | 0.123 fold enrichment over input |
| B22 | 0.134 fold enrichment over input |
| B23 | 0.143 fold enrichment over input |

target: AGO2 T357M (Homo sapiens, UniProt Q9UKV8 1-859, T357M;S387D;S824A;S828D;S831D;S834A); test: as above; conditions: protein: recombinant; tags: His6 (N-terminal, pFastBac HTA)
Outline: as §1

Chain of AGO2 T357M (Q9UKV8 whole entry T357M/S387D/S824A/S828D/S831D/S834A): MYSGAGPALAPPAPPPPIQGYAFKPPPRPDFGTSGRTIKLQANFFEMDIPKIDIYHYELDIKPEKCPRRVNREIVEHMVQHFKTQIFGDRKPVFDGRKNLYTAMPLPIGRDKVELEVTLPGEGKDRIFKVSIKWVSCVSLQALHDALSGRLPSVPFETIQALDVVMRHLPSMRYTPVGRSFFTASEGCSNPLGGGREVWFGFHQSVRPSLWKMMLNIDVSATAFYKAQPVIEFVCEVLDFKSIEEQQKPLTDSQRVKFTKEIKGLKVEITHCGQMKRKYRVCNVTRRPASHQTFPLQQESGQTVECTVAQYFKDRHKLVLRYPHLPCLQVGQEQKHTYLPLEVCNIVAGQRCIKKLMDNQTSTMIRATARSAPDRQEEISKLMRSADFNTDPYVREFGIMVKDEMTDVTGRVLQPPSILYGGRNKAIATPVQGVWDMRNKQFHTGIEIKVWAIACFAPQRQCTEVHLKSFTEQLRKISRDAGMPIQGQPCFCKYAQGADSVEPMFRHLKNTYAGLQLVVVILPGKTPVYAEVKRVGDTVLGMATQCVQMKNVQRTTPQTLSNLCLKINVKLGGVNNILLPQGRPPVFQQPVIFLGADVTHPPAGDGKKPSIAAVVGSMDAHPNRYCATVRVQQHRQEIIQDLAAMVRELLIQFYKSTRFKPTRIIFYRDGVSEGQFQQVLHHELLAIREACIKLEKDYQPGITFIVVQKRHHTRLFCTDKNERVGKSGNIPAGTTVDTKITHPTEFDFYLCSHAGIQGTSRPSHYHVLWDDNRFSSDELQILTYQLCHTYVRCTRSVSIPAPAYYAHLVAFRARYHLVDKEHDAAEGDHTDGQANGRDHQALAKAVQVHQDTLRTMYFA

| Binder | binding signal |
| --- | --- |
| B1 | 0.474 fold enrichment over input |
| B2 | 0.501 fold enrichment over input |
| B3 | 0.416 fold enrichment over input |
| B4 | 0.514 fold enrichment over input |
| B5 | 0.475 fold enrichment over input |
| B6 | 0.409 fold enrichment over input |
| B7 | 0.415 fold enrichment over input |
| B8 | 0.458 fold enrichment over input |
| B9 | 0.538 fold enrichment over input |
| B10 | 0.445 fold enrichment over input |
| B11 | 0.44 fold enrichment over input |
| B12 | 0.569 fold enrichment over input |
| B13 | 0.509 fold enrichment over input |
| B14 | 0.398 fold enrichment over input |
| B15 | 0.557 fold enrichment over input |
| B16 | 0.562 fold enrichment over input |
| B17 | 0.503 fold enrichment over input |
| B18 | 0.486 fold enrichment over input |
| B19 | 0.455 fold enrichment over input |
| B20 | 0.423 fold enrichment over input |
| B21 | 0.425 fold enrichment over input |
| B22 | 0.504 fold enrichment over input |
| B23 | 0.537 fold enrichment over input |

target: AGO2 F182del (Homo sapiens, UniProt Q9UKV8 1-859, S387D;S824A;S828D;S831D;S834A;del182-182); test: as above; conditions: protein: recombinant; tags: His6 (N-terminal, pFastBac HTA)
Outline: as §1

Chain of AGO2 F182del (Q9UKV8 other isoform, or with tags, fused parts or gaps S387D;S824A;S828D;S831D;S834A;del182-182): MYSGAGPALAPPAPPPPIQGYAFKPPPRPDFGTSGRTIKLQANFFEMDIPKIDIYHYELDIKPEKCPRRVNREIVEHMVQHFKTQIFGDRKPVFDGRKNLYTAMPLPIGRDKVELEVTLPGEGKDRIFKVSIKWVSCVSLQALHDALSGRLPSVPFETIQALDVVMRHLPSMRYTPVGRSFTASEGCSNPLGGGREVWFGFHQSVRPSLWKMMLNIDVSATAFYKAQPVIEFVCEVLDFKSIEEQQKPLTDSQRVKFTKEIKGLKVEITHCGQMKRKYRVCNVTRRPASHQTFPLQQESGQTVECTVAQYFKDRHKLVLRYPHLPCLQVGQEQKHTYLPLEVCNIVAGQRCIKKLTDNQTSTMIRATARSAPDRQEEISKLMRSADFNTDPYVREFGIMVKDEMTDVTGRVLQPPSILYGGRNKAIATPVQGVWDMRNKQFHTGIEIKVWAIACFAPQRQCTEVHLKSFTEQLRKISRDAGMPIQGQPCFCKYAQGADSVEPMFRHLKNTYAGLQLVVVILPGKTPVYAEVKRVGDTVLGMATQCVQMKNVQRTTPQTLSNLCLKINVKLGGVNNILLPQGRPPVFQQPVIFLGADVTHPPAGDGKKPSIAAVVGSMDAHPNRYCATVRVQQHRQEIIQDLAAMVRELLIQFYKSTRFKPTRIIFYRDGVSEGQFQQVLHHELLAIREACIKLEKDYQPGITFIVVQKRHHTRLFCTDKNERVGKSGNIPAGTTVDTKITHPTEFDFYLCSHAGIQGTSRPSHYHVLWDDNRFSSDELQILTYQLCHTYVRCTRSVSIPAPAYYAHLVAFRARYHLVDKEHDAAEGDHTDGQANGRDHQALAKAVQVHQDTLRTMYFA

| Binder | binding signal |
| --- | --- |
| B15 | 0.309 fold enrichment over input |
| B16 | 0.33 fold enrichment over input |
